Active and inactive are the calls of the source.

A short description of assay [1]: small molecules captured by biotinylated probe aFSTL3 – biochemical, small-molecule microarray, fluorescence 635/667, stem cell growth factor project, primary screen (AID 1064).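 Further: measures binding of the biotinylated anti-FSTL3 antibody to printed compounds.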 As to conditions: higher = more signal.
Assay [2] can be described thus: binders from COS7 lysate, DM2A8 probe, primary screen, torsin A project, cell lysate, small-molecule microarray, fluorescence 635/667 (AID 1065). To be noted: higher = more signal, COS7 lysate expressing mutant human TOR1A.
Assay [3] is described as follows: small molecules captured by biotinylated probe aFGF2 – biochemical, small-molecule microarray, fluorescence 635/667, stem cell growth factor project, primary screen (AID 1067).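 Further: measures binding of biotinylated aFGF2 protein to printed compounds on slides; z-score merges feature fluorescence and signal-to-noise across triplicate slides.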 As to conditions: higher = more signal.
A short description of assay [4]: small molecules captured by biotinylated probe aFGF10 – biochemical, small-molecule microarray, fluorescence 635/667, stem cell growth factor project, primary screen (AID 1071).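 Further: score merges 667 nm spot intensity and signal to noise from triplicate slides.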 As to conditions: higher = more signal.
In assay [5] the target is Neurogenic locus notch homolog protein 2 (Homo sapiens) (UniProt Q04721). Nature of the assay: small molecules binding Notch2 protein – biochemical, small-molecule microarray, 635 nm fluorescence, stem cell growth factors, primary screen (AID 1073). As to conditions: higher = more signal.
For assay [6], the target named is Pro-neuregulin-1, membrane-bound isoform (Homo sapiens) (UniProt Q02297). Nature of the assay: small molecules binding neuregulin-1 protein – biochemical, small-molecule microarray, fluorescence 635/667, psychiatric disease protein project, primary screen (AID 1075).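 Further: score combines 667 nm spot fluorescence with signal to noise.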 As to conditions: NRG1 binding, 635 nm fluorescence, higher = more signal.
Sequence of Pro-neuregulin-1, membrane-bound isoform (Homo sapiens) (Q02297 whole entry, looked up, the tested form may be a part, canonical isoform): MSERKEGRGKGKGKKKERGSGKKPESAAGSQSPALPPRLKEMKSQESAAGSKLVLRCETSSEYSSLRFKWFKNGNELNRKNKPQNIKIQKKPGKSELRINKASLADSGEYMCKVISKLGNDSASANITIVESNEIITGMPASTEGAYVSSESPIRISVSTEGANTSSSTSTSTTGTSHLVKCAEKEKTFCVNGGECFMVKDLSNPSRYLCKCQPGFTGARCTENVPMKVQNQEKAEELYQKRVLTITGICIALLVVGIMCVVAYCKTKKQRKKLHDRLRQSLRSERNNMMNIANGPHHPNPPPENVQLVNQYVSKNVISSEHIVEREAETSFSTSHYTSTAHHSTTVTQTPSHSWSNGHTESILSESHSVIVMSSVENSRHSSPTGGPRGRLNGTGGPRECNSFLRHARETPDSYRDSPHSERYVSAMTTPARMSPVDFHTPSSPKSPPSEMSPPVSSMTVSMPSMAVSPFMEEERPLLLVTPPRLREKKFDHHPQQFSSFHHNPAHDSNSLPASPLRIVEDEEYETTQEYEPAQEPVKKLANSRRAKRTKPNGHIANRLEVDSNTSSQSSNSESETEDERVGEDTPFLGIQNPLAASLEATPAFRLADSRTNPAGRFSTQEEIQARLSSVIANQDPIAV
For assay [7], the system named is Neuregulin-1 EGF-like domain. Nature of the assay: small molecules binding NRG1 EGF domain – biochemical, small-molecule microarray, 635 nm fluorescence, primary screen (AID 1081).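 Further: binding of the protein to compounds printed on small-molecule microarray slides.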 As to conditions: higher = more signal.
Assay [8] in a line: FRG1 expression reporter modulators in myotubes – cell-based, C2C12 myotubes, firefly/Renilla luciferase, luminescence, FRG1 inhibition for FSHD, primary screen (AID 1084). To be noted: FRG1 promoter luciferase, higher = more signal, called active from +8 up or from −8 down.
Assay [9] in a line: small molecules captured by biotinylated probe aFST – biochemical, small-molecule microarray, fluorescence 635/667, stem cell growth factor project, primary screen (AID 1086).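 Further: score merges 667 nm fluorescence with signal-to-noise of each printed compound spot.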 To be noted: higher = more signal.
Assay [10] can be described thus: binders of probe aHhip on microarray, primary screen, stem cell growth factor project, biochemical, small-molecule microarray, fluorescence 635/667 (AID 1087).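 Further: score merges spot fluorescence at 667nm with spot signal to noise ratio.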 To be noted: higher = more signal.
Assay [11] has as its system PRMT1 (protein arginine N-methyltransferase 1). In words: small molecules binding arginine methyltransferase PRMT1 – biochemical, small-molecule microarray, 635 nm fluorescence, primary screen (AID 1088).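 Further: binding of Prmt1 protein to compounds spotted on small-molecule microarray slides.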 To be noted: higher = more signal.
Assay [12] in a line: growth effects on S. cerevisiae YJM789 – YJM789 clinical isolate, OD600, 24 h, basal, primary screen (AID 1089).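 Further: growth of clinical yeast isolate S. cerevisiae YJM 789 seeded 1000 cells per well; test concentration not given here.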 To be noted: higher = more signal, called active from +8 up or from −8 down.
Assay [13] is described as follows: S. pombe growth modifiers, basal conditions – strain 972, OD600, 24 h, no modulator, primary screen (AID 1090).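 Further: basal condition with compound alone and no growth modifier present; test concentration not given here.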 As to conditions: S. pombe 972 growth, higher = more signal, called active from +8 up or from −8 down.
Assay [14] is described as follows: budding yeast growth modifiers under rapamycin – strain BY4716, OD600, 96 h, primary screen (AID 1091). Further: test concentration not given here. As to conditions: S. cerevisiae BY4716 + rapamycin, higher = more signal, called active from +8 up or from −8 down.
Assay [15] concerns the target Torsin-1A-interacting protein 2 (Homo sapiens) (UniProt Q8NFQ8). In words: small molecules binding lysate-expressed LULL1 – cell lysate, human LULL1 lysate, 635/667 nm fluorescence, primary screen (AID 1092).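 Further: probe is lysate of COS7 cells overexpressing human LULL1; score merges per-feature 667 nm fluorescence with signal-to-noise.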 As to conditions: small-molecule microarray, hLULL1 lysate binding, 635 nm fluorescence; higher = more signal.
Assay [16] is described as follows: optical density change of DRC41 E. coli – strain DRC41, OD650, 24 h, E. coli filamentation project, primary screen (AID 1093).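 Further: MC1000 strain lacking acrAB efflux and sulA so SOS filamentation is blocked; test concentration not given here.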 As to conditions: E. coli DRC41 growth, higher = more signal, called active from +8 up or from −8 down.
Assay [17] in a line: probe aLefty2 binding to arrayed compounds – biochemical, biotinylated probe, 635/667 nm fluorescence, primary screen (AID 1094).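 Further: score merges spot fluorescence near 667 nm with spot signal-to-noise ratio.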 As to conditions: small-molecule microarray, higher = more signal.
For assay [18], the system named is Noggin (protein binding on small-molecule microarray). Nature of the assay: small molecules binding Noggin protein – biochemical, 635/667 nm fluorescence, primary screen (AID 1095).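 Further: score merges 667 nm feature fluorescence with signal to noise over triplicate slides.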 To be noted: 635 nm fluorescence, higher = more signal.
The target of assay [19] is Neurogenic locus notch homolog protein 3 (Homo sapiens) (UniProt Q9UM47). In words: small molecules binding NOTCH3 protein – biochemical, 635/667 nm fluorescence, primary screen (AID 1096). As to conditions: small-molecule microarray, 635 nm fluorescence, higher = more signal.
Sequence of Neurogenic locus notch homolog protein 3 (Homo sapiens) (Q9UM47 whole entry, looked up): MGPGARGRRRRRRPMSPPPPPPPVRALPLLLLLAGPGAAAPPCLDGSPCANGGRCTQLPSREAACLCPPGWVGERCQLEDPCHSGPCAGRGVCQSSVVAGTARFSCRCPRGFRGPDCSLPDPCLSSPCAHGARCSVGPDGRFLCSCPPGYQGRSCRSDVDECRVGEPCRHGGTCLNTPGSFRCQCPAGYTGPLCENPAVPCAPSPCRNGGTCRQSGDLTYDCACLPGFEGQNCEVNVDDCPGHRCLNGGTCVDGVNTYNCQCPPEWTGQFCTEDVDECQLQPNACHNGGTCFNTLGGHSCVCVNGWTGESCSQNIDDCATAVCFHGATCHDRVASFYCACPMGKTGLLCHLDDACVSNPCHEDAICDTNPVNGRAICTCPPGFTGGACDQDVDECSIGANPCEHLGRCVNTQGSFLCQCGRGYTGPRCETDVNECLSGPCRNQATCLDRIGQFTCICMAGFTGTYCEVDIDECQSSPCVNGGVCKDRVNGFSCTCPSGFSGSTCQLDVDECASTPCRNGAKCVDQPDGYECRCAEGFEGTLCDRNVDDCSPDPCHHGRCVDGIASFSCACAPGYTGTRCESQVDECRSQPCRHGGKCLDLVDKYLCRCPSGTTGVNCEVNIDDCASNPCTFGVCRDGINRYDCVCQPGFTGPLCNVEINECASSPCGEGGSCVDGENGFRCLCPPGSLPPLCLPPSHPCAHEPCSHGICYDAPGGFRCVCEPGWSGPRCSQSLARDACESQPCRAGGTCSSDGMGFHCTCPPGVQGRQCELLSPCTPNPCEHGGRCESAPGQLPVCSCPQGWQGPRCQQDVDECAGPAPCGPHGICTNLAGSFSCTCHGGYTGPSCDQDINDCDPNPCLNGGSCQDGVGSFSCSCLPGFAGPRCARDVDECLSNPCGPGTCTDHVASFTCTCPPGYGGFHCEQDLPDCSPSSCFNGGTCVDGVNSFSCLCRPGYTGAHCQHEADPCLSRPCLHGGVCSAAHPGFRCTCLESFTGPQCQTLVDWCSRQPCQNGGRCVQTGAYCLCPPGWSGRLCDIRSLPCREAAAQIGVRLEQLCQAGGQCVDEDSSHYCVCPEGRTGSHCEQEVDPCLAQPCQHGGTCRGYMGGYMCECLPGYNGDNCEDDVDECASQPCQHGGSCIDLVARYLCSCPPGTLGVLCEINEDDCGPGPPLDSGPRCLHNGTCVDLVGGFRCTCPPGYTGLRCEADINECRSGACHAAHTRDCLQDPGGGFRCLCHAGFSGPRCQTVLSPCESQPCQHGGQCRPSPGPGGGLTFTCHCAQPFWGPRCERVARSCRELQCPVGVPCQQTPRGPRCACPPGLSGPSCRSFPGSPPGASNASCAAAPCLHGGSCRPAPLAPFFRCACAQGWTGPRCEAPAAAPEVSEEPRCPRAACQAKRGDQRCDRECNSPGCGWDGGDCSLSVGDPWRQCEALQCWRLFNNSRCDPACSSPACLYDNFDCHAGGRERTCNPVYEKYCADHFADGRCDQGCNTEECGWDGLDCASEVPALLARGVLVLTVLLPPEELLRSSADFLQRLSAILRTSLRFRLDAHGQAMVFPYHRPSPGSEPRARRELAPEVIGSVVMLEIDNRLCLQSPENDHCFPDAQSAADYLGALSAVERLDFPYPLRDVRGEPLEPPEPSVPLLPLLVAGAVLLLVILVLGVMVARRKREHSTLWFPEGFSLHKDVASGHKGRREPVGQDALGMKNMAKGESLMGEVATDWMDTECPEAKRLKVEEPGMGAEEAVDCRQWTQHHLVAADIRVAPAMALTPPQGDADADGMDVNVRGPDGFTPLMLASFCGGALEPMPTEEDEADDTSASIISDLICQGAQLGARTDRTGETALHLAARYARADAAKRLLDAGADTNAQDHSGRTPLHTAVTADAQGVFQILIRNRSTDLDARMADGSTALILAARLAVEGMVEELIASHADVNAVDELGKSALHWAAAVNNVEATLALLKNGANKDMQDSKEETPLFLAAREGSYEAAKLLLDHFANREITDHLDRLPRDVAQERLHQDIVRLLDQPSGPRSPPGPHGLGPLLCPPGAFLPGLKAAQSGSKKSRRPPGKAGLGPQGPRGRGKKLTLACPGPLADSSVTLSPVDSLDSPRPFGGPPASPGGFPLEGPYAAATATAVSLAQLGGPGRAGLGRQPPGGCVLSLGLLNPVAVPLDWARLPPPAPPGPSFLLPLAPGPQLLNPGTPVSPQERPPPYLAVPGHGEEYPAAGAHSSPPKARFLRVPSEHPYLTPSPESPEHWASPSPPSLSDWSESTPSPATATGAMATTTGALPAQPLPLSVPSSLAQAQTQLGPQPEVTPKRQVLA
Assay [20] can be described thus: probe aEGFR binding to arrayed compounds – biochemical, biotinylated probe, 635/667 nm fluorescence, primary screen (AID 1097).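 Further: probe is a biotinylated anti-EGFR antibody binding compounds printed on slides; score combines fluorescence near 667 nm and signal to noise of each spot.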 As to conditions: small-molecule microarray, higher = more signal.

Sequence of Torsin-1A-interacting protein 2 (Homo sapiens) (Q8NFQ8 whole entry, looked up): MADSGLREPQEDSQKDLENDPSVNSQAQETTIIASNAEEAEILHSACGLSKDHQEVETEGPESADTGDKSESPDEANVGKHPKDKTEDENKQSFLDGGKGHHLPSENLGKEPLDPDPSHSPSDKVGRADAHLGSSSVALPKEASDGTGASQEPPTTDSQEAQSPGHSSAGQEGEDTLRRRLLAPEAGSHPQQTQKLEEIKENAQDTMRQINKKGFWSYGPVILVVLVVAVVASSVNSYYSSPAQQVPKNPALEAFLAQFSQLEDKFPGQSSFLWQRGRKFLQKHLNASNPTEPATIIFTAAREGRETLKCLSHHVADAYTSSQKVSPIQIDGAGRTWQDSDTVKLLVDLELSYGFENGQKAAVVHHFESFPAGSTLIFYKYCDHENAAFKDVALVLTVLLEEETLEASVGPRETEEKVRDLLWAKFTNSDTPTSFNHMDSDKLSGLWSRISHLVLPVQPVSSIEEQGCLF

For `CCOC(=O)[C@H](CC(C)C)NC(=O)CCC1CC(OC(=O)NCCc2ccc(F)cc2)CC2(CCCC(COC(=O)NCCCN3CCCC3=O)O2)O1` (stereo not given in full), the composite z-score in [1] was -0.547; in assay [2], -0.0261; in assay [3], -0.0922; in assay [4], 0.403; in assay [5] it was 0.951; in assay [6], -0.0939. Further, the composite z-score in assay [7] is 0.763; in [9] it was -0.015; in assay [10] it was -0.0994; in assay [11], 0.838; in assay [15], 1.26; in [17], -0.132. Also, the composite z-score in [18] was 0.144; in assay [19], 0.965; in assay [20], -0.0208. For the same compound, the z-score in assay [8] was 0.404 (inactive); in [12] it was -0.388 (inactive); in assay [13], 0.531 (inactive); in assay [14], 0.0799 (inactive); in assay [16] it was 0.546 (inactive).

As to `CO[C@@H]1[C@H](O)CO[C@H]1C=Cc1ccccc1`, the composite z-score in [1] was -0.392; in assay [2], -0.0641; in assay [3], -0.0715; in [4] it was 0.211; in assay [5], 0.128; in assay [6], 0.206. Moreover, the composite z-score was 0.874 in assay [7]; 0.228 in assay [9]; -0.283 in assay [10]; 0.524 in assay [11]; 0.363 in assay [15]; -0.0895 in assay [17]. For the same compound, the values for the composite z-score in [18], in [19] and in assay [20] were 0.396, 0.0872 and -0.0581, respectively. The z-score is -0.253 (inactive) in assay [8]; 0.335 (inactive) in assay [12]; -1.14 (inactive) in [13]; -0.376 (inactive) in assay [14]; 0.447 (inactive) in assay [16].

On to `CCCCOC(OCCCC)C(O)CSc1ccc2ccccc2c1` (stereo not given), for which the composite z-score in [1] is -0.283; in assay [2], 0.61; in assay [3] it was -0.0599; in assay [4], 0.291; in assay [5], 0.525; in [6] it was -0.213. The composite z-score is 0.461 in assay [7]; 0.105 in assay [9]; 0.157 in [10]; 0.642 in [11]; 0.556 in assay [15]; -0.136 in [17]. For the same compound, the results for the composite z-score in assay [18], in [19] and in assay [20] were 0.542, 0.776 and -0.15, respectively. Further, the z-score is -1.52 (inactive) in assay [8]; 0.12 (inactive) in [12]; -2.25 (inactive) in assay [13]; 0.594 (inactive) in [14]; -0.419 (inactive) in assay [16].

Turning to `COC(=O)CC=C[C@@H](C)[C@@H](C=NOC(C)CN1CCCCc2nc(C)c(C)cc21)OC` (stereo not given in full), the composite z-score in assay [1] was -0.0416; in [2] it was 2.43; in [3], -0.175; in [4], -0.425; in assay [5], -0.229; in [6] it was 0.33. Besides, the composite z-score is 0.987 in assay [7]; 0.286 in assay [9]; -0.206 in [10]; 1.24 in assay [11]; 1.24 in [15]; -0.0063 in assay [17]. The composite z-score in assay [18] was 0.946; in [19], 0.234; in [20] it was 0.0282. Moreover, the z-score in [8] was 0.739 (inactive); in assay [12], -0.793 (inactive); in [13], -0.472 (inactive); in [14] it was -0.906 (inactive); in assay [16] it was -0.123 (inactive).

As for `O=C1[C@H]2[C@H]3[C@H](O)[C@H](O)CC(=NO[C@@H]4O[C@H](CO)[C@@H](O)[C@H](O)[C@H]4O)[C@@H]3CC[C@H]2C(=O)N1C[C@@H]1CCCO1`, the composite z-score in assay [1] is -0.603; in assay [2], -0.038; in assay [3] it was -0.0908; in assay [4], 0.529; in [5] it was 1.06; in [6], -0.0236. For the same compound, the composite z-score was 0.298 in assay [7]; 0.254 in [9]; 0.0505 in assay [10]; 1.08 in [11]; 1.21 in assay [15]; -0.0683 in assay [17]. In addition, the composite z-score in [18] was -0.287; in assay [19] it was 0.979; in [20] it was 0.0934. In addition, the z-score in assay [8] was 0.746 (inactive); in assay [12] it was 0.57 (inactive); in assay [13], -0.0413 (inactive); in assay [14], -0.0603 (inactive); in [16] it was 0.415 (inactive).
